Measurements from the supplement of paper PMC11732987, “Enantioselective OTUD7B fragment discovery through chemoproteomics screening and high-throughput optimisation” (Communications Chemistry, 2025).

What was measured:
Assay in all cases: log2 ratio of Biotin-Ahx-Ub-VS probe labelling (fragment/DMSO); higher = less target engagement (more negative = stronger competition), active = hit call of the paper (q ≤ 0.05, log2 ratio ≤ -1)
Settings in all cases: compound concentration: 200 uM; treatment time: 3 h
[1] = biological target: T1, USP42 (UniProt Q9H9J4)
T1 sequence (whole entry): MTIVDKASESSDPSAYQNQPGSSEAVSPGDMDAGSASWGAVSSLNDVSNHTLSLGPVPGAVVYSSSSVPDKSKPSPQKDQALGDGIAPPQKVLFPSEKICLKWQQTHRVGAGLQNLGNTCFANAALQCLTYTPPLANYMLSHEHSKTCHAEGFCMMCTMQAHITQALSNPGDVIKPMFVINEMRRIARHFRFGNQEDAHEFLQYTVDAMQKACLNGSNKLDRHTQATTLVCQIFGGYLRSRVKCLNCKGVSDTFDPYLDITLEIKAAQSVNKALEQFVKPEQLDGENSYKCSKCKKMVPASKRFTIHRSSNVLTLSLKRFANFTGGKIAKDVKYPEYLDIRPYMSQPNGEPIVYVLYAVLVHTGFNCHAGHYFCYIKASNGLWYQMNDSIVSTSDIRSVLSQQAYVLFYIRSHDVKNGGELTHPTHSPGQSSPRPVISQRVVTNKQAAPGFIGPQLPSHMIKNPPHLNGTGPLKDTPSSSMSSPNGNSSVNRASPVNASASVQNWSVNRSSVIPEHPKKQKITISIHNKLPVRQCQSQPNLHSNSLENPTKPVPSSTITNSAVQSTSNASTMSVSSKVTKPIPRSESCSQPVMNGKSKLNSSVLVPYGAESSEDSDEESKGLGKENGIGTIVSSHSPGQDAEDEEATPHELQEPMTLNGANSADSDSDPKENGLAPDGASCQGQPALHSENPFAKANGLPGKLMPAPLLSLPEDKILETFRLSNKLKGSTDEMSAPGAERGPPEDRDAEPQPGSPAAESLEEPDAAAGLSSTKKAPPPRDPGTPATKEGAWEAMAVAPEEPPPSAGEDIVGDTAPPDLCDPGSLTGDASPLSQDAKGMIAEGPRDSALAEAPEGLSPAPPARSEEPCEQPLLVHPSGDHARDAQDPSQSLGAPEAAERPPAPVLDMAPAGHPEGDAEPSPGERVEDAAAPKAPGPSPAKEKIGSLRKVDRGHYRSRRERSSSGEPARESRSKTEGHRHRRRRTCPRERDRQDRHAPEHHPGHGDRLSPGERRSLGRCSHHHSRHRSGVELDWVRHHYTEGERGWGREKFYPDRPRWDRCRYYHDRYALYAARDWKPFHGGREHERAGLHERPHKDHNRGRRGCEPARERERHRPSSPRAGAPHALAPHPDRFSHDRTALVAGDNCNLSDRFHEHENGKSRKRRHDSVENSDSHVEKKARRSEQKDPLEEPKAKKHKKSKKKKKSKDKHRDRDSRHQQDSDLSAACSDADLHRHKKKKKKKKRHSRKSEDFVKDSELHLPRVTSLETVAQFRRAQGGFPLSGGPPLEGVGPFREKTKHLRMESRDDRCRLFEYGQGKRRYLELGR
Outline: (§1)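 HEK293T lysate (495 µg per sample, in Tris/CHAPS/IGEPAL buffer with protease inhibitors) was exposed in triplicate for 3 h to fragment at 200 µM or to vehicle, then to Biotin-Ahx-Ub-VS at 0.5 µM final for 1 h. Labelled DUBs were enriched on NeutrAvidin, digested with LysC and trypsin, and analysed by diaPASEF LC-MS/MS. Spectronaut label-free quantities were normalised to the global median, and values are average log2 ratios of fragment over vehicle from an unpaired t-test. Only proteins with ≥2 unique peptides were used.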

[2] = biological target: USP46 (UniProt P62068)
Outline: as §1

[3] = biological target: T2, USP47 (UniProt Q96K76)
T2 sequence (whole entry): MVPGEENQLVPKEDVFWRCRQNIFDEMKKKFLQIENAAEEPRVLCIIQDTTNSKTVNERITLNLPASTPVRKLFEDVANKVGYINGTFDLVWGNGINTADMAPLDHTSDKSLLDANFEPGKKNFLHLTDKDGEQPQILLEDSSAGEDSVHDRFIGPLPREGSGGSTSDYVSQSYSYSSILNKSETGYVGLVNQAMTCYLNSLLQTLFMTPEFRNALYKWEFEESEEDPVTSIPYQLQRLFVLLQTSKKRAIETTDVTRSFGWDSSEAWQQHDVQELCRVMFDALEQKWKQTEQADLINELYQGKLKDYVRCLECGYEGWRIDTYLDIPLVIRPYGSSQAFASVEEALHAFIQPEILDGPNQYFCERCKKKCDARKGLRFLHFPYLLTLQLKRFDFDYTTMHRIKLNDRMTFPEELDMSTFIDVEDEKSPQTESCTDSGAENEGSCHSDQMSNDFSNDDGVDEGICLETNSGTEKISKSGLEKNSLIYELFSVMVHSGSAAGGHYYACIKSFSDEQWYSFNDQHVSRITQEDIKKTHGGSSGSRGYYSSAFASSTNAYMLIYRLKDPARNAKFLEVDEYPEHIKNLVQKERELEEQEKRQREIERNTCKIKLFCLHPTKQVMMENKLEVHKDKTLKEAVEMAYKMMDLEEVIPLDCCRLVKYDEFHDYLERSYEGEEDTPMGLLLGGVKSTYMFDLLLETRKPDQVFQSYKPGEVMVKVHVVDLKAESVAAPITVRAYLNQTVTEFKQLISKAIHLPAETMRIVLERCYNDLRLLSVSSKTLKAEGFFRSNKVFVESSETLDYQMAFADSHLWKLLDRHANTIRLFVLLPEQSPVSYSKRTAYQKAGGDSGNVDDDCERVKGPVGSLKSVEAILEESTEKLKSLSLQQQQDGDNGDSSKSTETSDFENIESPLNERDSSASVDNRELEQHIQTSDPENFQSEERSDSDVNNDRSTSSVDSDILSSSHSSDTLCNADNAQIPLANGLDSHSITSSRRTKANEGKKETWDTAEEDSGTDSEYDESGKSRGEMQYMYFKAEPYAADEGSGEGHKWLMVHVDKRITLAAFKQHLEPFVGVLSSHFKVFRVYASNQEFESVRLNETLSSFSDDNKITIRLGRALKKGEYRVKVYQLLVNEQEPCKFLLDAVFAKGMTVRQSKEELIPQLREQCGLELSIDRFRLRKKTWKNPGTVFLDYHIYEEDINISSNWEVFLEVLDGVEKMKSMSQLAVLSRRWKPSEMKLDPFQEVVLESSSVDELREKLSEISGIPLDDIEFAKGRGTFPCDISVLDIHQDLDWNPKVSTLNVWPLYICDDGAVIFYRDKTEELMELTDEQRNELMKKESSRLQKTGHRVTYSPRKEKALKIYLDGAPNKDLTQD
Outline: as §1

[4] = biological target: T3, USP48 (UniProt Q86UV5)
T3 sequence (whole entry): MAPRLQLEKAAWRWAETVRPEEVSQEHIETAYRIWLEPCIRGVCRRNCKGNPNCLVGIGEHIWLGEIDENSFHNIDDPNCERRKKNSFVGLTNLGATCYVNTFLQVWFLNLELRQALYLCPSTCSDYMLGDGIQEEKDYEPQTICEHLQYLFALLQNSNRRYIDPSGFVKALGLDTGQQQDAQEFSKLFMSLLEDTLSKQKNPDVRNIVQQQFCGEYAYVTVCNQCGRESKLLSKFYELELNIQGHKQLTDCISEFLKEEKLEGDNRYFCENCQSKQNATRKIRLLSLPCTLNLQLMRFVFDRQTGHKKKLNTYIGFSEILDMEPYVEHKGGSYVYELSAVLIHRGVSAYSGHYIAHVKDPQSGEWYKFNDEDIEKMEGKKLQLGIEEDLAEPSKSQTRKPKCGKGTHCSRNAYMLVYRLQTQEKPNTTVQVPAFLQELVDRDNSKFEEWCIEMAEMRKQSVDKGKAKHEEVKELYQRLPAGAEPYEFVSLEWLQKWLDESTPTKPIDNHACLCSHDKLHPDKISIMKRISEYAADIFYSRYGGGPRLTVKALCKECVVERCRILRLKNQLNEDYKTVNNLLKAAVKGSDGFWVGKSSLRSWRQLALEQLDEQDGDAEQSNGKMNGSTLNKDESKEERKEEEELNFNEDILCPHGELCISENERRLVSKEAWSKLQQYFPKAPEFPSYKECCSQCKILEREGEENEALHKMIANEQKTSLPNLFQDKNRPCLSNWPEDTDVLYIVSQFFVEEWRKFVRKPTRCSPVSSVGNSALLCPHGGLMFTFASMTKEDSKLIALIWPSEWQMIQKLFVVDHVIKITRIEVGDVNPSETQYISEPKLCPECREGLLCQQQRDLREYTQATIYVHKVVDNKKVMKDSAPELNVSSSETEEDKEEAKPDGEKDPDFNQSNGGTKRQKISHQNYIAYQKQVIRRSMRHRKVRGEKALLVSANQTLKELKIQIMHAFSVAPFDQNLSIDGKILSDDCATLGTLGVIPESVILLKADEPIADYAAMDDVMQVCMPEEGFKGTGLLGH
Outline: as §1

[5] = biological target: T4, USP5 (UniProt P45974)
T4 sequence (whole entry): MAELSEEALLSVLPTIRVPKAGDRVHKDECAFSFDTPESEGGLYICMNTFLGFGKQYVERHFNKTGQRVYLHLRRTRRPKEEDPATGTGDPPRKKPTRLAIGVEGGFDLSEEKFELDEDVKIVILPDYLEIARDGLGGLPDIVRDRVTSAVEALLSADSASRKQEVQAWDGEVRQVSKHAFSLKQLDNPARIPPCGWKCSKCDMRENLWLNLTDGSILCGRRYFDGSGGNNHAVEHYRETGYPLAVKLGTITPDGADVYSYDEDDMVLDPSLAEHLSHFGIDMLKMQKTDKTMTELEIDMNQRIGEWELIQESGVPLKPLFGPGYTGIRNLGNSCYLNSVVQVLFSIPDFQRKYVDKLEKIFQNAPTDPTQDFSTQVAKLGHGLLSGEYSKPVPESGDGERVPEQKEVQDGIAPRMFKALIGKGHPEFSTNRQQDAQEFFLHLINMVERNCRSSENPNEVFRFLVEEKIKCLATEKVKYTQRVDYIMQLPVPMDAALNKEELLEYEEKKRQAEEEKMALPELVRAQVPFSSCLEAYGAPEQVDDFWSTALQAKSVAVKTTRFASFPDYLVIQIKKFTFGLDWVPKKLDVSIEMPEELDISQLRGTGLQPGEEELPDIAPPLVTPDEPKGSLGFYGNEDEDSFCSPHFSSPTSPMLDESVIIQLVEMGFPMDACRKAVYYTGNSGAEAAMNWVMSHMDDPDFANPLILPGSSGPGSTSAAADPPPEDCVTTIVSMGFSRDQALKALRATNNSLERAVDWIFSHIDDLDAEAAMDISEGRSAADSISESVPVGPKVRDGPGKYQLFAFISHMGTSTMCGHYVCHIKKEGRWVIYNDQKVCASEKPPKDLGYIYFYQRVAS
Outline: as §1

[6] = biological target: USP54 (UniProt Q70EL1)
Outline: as §1

[7] = biological target: USP7 (UniProt Q93009)
Outline: as §1

[8] = biological target: T5, USP8 (UniProt P40818)
T5 sequence (whole entry): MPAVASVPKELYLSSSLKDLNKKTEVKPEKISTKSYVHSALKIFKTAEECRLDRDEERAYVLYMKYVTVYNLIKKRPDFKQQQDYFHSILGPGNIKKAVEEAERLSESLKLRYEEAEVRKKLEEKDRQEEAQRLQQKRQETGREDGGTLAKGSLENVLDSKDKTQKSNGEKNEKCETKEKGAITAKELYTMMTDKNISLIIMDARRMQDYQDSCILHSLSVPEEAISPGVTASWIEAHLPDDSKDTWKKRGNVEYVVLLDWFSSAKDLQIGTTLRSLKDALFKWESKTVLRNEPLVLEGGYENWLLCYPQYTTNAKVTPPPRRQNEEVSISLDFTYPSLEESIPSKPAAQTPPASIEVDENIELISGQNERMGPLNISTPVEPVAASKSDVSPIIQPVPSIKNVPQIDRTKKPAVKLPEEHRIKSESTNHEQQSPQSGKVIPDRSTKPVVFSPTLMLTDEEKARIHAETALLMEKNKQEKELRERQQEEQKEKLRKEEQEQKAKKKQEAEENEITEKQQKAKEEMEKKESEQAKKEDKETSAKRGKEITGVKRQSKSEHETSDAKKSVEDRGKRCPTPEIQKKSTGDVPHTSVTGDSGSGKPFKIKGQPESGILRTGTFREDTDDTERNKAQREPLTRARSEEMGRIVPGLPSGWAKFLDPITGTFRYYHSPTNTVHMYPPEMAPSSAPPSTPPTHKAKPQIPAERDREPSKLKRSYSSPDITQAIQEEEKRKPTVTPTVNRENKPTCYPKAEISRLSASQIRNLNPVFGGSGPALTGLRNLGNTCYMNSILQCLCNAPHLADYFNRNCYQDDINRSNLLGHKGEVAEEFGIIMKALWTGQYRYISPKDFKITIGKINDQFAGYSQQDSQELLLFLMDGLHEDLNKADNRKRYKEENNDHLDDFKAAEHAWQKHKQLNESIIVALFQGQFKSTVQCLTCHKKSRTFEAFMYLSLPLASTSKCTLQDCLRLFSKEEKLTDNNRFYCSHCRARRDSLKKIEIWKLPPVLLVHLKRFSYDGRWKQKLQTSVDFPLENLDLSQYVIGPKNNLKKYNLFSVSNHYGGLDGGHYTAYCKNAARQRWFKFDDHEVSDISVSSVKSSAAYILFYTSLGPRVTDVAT
Outline: as §1

[9] = biological target: USP9X (UniProt Q93008)
Outline: as §1

[10] = biological target: UniProt O00487
Outline: as §1

Measured: log2 ratio of Biotin-Ahx-Ub-VS probe labelling

Sequence of USP7 (Q93009 whole entry, looked up): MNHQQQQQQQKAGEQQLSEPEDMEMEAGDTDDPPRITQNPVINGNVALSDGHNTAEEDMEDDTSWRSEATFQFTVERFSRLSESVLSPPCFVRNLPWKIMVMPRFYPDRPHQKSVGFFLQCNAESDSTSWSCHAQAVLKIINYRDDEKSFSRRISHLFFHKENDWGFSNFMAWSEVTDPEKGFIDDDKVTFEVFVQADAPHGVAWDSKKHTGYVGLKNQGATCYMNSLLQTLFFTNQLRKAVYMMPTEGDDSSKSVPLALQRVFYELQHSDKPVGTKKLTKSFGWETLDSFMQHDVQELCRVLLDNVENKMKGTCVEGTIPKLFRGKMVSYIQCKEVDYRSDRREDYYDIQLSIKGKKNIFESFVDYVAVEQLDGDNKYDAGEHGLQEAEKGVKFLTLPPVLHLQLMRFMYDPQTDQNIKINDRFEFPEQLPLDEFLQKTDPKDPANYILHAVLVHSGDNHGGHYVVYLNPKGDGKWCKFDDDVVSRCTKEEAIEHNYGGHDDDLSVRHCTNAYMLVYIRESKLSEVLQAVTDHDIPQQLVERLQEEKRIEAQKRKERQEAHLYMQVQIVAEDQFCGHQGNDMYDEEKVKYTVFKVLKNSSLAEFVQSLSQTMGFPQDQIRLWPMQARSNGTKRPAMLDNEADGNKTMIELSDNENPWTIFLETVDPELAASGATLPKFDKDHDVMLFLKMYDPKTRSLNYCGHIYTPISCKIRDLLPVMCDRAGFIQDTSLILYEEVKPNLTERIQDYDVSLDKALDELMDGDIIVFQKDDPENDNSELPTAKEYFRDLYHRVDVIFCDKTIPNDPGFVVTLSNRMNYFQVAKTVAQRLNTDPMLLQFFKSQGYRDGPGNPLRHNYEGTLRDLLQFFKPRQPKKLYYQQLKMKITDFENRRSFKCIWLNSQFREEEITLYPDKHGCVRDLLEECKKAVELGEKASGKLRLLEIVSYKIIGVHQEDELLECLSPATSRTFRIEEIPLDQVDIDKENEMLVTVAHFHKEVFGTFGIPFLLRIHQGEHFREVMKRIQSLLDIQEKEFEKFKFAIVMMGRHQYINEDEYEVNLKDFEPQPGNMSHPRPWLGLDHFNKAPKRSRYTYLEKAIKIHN
Sequence of USP54 (Q70EL1 whole entry): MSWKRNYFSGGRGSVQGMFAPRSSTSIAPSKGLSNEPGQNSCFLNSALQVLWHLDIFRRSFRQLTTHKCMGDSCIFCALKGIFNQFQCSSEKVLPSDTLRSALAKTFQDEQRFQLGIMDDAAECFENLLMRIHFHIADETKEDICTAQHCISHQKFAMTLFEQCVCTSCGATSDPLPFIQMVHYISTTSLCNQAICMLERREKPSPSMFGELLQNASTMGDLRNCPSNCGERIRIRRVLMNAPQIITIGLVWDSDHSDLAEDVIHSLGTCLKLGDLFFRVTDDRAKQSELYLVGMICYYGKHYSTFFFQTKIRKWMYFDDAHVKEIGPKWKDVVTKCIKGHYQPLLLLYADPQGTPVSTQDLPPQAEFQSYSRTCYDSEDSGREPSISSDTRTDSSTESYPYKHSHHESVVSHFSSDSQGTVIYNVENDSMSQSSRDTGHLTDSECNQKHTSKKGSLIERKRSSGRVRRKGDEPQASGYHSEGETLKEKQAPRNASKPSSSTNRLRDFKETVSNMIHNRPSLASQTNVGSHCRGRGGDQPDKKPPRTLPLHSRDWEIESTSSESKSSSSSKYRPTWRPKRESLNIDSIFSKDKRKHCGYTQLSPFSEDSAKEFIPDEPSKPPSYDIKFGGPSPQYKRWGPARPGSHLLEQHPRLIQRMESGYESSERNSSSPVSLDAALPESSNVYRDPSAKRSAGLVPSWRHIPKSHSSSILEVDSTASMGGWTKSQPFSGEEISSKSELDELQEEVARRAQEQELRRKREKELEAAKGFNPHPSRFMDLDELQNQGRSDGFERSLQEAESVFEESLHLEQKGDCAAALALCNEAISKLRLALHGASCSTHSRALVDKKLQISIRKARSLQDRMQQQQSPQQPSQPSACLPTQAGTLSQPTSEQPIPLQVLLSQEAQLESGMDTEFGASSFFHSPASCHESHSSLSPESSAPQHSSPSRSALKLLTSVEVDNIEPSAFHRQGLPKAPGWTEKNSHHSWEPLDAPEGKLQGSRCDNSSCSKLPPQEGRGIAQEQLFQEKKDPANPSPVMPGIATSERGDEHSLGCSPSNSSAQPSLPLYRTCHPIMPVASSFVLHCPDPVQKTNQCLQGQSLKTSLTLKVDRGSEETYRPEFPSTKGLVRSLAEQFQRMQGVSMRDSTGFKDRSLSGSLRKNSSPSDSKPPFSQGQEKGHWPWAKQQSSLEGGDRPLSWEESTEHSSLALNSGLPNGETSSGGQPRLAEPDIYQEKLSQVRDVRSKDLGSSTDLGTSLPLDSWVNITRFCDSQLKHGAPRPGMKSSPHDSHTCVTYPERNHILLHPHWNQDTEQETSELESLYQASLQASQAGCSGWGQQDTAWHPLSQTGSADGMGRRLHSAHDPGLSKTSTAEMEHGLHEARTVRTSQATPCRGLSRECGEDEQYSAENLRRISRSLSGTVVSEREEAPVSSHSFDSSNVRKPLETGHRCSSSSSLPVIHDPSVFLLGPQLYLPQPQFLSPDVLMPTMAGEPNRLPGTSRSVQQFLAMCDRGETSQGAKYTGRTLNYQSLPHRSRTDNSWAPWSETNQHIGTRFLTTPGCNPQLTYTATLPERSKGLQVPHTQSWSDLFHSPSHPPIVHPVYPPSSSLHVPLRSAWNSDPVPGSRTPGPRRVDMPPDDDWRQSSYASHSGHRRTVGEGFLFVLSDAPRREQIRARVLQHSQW
Sequence of USP46 (P62068 whole entry): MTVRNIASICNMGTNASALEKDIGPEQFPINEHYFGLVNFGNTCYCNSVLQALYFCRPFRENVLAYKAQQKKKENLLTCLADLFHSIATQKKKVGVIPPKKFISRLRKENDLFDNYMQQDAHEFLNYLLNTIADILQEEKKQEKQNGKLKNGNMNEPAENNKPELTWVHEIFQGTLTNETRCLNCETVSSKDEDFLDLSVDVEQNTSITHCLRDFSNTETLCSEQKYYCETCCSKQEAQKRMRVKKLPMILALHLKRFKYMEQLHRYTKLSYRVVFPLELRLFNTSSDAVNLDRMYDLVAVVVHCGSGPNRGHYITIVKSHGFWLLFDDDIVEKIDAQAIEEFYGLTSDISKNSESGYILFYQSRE
Sequence of UniProt O00487 (O00487 whole entry): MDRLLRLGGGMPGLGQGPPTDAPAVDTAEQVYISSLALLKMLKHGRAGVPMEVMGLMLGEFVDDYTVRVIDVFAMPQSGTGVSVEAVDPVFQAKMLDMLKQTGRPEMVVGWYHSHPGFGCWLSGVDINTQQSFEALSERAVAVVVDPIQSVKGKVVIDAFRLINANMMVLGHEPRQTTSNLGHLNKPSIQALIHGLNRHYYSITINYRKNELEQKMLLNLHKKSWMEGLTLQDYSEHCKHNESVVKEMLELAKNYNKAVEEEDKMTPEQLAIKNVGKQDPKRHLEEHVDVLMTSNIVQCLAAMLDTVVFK

O=C(CCl)N1CC=C(c2c[nH]c3ccccc23)CC1
active: [2] -1.44 | [7] -1.53
inactive: [1] 0.0977 | [3] 0.0399 | [4] -0.728 | [5] -0.577 | [6] 0.155 | [8] -0.785 | [9] -0.82 | [10] -0.0429
